Bioassay records as filed in PubChem.
Shown are actives, neighbours in structure and some others; about 4.7% of the full set was active somewhere.
RecA splice inh: inhibitors of M. tuberculosis RecA intein splicing | inhibition, % (no concentration beside the values) | cell-free RecA intein splicing, fluorescence | 0.75% of 290,000 active | P9WHJ3; in the data active = inhibition above about 30%
GDH-TPI counter-1: inhibits GDH-TPI coupling enzymes, artifact for Mtb FBA screen; inhibition, % at 4.8 µM; AID 588335; 1.2% of 360,000 active; GDH-TPI coupled enzyme counterscreen, NADH absorbance; in the data active = inhibition above about 30%
CCHFV vOTU inh: CCHFV vOTU protease inhibition; Pep-AMC fluorescence; 0.55% of 370,000 active; inhibition, % at 11.5 µM; in the data active = inhibition above about 30%
3CLpro inhibitor: SARS-CoV 3CLpro protease inhibition. P0C6X7. recombinant SARS-CoV 3CLpro, quenched FRET peptide cleavage. inhibition, % at 6 µM. 0.14% of 290,000 active; in the data active = inhibition above about 12%
Mtb FBA inh: inhibits M. tuberculosis FBA enzyme. purified M. tuberculosis FBA, fluorescence read-out. 2.3% of 360,000 active. inhibition, % at 1 µM
Target sequence (P9WQA3 whole entry, looked up): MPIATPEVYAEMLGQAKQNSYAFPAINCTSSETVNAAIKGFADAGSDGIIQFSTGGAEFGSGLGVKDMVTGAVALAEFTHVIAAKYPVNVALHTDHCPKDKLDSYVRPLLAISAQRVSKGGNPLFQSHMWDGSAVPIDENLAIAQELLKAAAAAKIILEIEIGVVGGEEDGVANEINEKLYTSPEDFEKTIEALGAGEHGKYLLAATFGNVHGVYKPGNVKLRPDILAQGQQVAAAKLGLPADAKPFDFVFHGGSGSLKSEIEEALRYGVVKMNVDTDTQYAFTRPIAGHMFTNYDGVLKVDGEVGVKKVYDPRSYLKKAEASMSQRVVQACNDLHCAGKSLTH
DUSP3 inh: DUSP3 (human) phosphatase inhibition | recombinant VHR phosphatase, pNPP absorbance | 0.52% of 290,000 active | P51452 | inhibition, % at 13.3 µM; in the data active = inhibition above about 50%
Target sequence (P51452 whole entry, looked up): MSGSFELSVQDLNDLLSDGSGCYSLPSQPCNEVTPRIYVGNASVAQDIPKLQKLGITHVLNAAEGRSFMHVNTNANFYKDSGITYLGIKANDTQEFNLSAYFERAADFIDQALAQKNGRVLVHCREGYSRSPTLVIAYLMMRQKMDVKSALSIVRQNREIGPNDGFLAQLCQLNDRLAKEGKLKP
Mtb FBA confirm: Mtb FBA inhibition, confirmed; purified M. tuberculosis FBA, fluorescence read-out; 78% of 5,600 active; inhibition, % at 1 µM; shares compounds with Mtb FBA inh
GDH-TPI counter-2: counter-screen for M. tuberculosis FBA inhibitors: GDH-TPI coupled enzyme inhibition. shares compounds with Mtb FBA inh. GDH-TPI coupled enzyme counterscreen, fluorescence. inhibition, % at 1 µM. 81% of 5,600 active. AID 652141; in the data active = inhibition above about 10%
A number is an active result; 0 = inactive; - = no result given; + = active, no number; ! = not active in a repeat. Rule as the data show it, unless noted: active = inhibition above about 27%; inactive = the rest.

SMILES | RecA splice inh | GDH-TPI counter-1 | CCHFV vOTU inh | 3CLpro inhibitor | Mtb FBA inh | DUSP3 inh | Mtb FBA confirm | GDH-TPI counter-2
N#Cc1cc(N)ccc1-n1cccc1 | 0 | 0 | 0 | 0 | 0 | 0 | - | -
O=C(Nc1ncc2c(n1)-c1ccccc1CC2)c1ccccc1 | 0 | 0 | 0 | 0 | 0 | 0 | - | -
CC(=O)N(CN1C(=O)c2ccccc2C1=O)c1cccc(C)c1 | 0 | 0 | 0 | 0 | 0 | 0 | - | -
O=S1(=O)N[C@@H](Cc2ccccc2)COc2cccc(N3CCCC3)c21 | - | - | 0 | - | - | - | - | -
CC(=O)Nc1cc(-c2ccc(F)cc2)cn2c(-c3ccc(S(C)(=O)=O)cc3)cnc12 | - | 0 | 0 | - | 56.6 | - | 89.1 | 68.7
Nc1c(C(=O)CSc2n[nH]c(-c3ccccc3)n2)c(=O)[nH]c(=O)n1C1CC1 | - | 0 | 0 | - | 0 | - | - | -
Cc1cccn2c(=O)c3cc(C(=O)N(C)C)n(C)c3nc12 | 0 | 0 | 0 | 0 | 49 | 0 | 93 | 69
COc1ccc2oc(=O)c(C(=O)NCc3cccnc3)cc2c1 | 0 | 0 | 0 | 0 | 44 | 0 | 0 | 0
CC(C)n1ncc2c(C(=O)NCCc3ccc(S(N)(=O)=O)cc3)cc(C3CC3)nc21 | - | 0 | 0 | - | 28.3 | - | + | +
CCCCCCn1c(-c2cccs2)n[nH]c1=S | 0 | 183 | 0 | 0 | 48 | 0 | 0 | 0
Cc1ccc(-c2cc(-c3ccccc3)c(C#N)c(N)n2)o1 | 0 | 0 | 0 | 0 | 28.5 | 0 | 148.4 | 125.3
N#Cc1nc(-c2ccco2)oc1NCCc1ccccc1 | 0 | 0 | 0 | 0 | 41 | 0 | 49 | 40
CCOCCCNC(=O)C(NC(=O)c1ccccc1O)c1ccc(C)cc1 (configuration not stated) | 0 | 0 | 0 | 0 | 42 | 0 | + | 169
CCC(C)NC(=O)c1cc2c(=O)n(CC)c3ccccc3c2s1 (configuration not stated) | 0 | 0 | 0 | 0 | 48 | 0 | 100 | 92
O=C(O)CN1C(=O)/C(=C\c2cc([N+](=O)[O-])ccc2OCc2ccccc2Cl)SC1=S | 0 | 0 | 0 | 0 | 0 | 0 | - | -
COCCCNS(=O)(=O)c1cc2c3c(c1)C(C)C(=O)N3CCC2 (configuration not stated) | 0 | 0 | 0 | 0 | 0 | 0 | - | -
Cc1ccccc1-c1nc(C#N)c(N2CCCCC2)o1 | 0 | 0 | 0 | 0 | 70 | 0 | 0 | 0
O=c1c(O)c(-c2ccccc2)oc2cc(O)cc(O)c12 | - | 0 | 0 | - | 0 | - | - | -
COc1ccc(C(=O)Nc2ccc(-c3n[nH]c(=S)o3)cc2)cc1 | 0 | 0 | 0 | 0 | 0 | 0 | - | -
O=c1c(-c2ccccc2Cl)coc2c(CN3CCCCC3)c(O)ccc12 | 0 | 0 | 0 | 0 | 80 | 0 | 64 | 60
CNc1oc(-c2ccco2)nc1C#N | 0 | 0 | 0 | 0 | 68 | 0 | 46 | 45
CSc1ccc(/C=N/NC(=O)COc2ccc(Br)cc2Cl)cc1 | 0 | 0 | 0 | 0 | 0 | 0 | - | -
COc1ccc(NC(=O)NNC(=O)c2ccc3ccccc3c2O)c(OC)c1 | 0 | 0 | 0 | 0 | 40 | 0 | 52 | 44
O=C(Nc1ccc(F)cc1)Nc1nc2ncccn2c1-c1ccc(F)cc1 | - | - | 0 | - | - | - | - | -
CC(C)C(=O)Nc1c2c(nc3ccccc13)N(C)CC2 | 0 | 0 | 0 | 0 | 74 | 0 | + | +
SMILES | RecA splice inh | GDH-TPI counter-1 | CCHFV vOTU inh | 3CLpro inhibitor | Mtb FBA inh | DUSP3 inh | Mtb FBA confirm | GDH-TPI counter-2
C/C(=N\N=C(N)N)c1ccc(Cl)cc1Cl | 0 | 0 | 0 | 0 | 28.4 | 0 | 28.7 | 17.1
CCOC(CNC(=O)c1cc2c(=O)n(CC)c3ccccc3c2s1)OCC | 0 | 0 | 0 | 0 | 0 | 0 | - | -
Cc1ccc(-c2cnc(C(O)c3cc(C)cc(C)c3)[nH]2)cc1 (configuration not stated) | - | 0 | 0 | - | 0 | - | - | -
O=c1oc2ccc3ccccc3c2cc1-c1nnc(-c2cccs2)o1 | 0 | 0 | 0 | 0 | 30 | 0 | 115 | 84
CC1CCc2sc3ncnc(N4CCN(C)CC4)c3c2C1 (configuration not stated) | 0 | 0 | 0 | 0 | 0 | 0 | - | -
CCOC(=O)Nc1ccc2c(COC(=O)CN(C)S(=O)(=O)c3ccc(C)cc3)cc(=O)oc2c1 | 0 | 0 | 0 | - | 79 | - | 41 | 23
Fc1ccccc1-c1nc2nc3ccccc3nc2n1CC1CCCO1 (configuration not stated) | 0 | 59 | 0 | 0 | 60 | 0 | 0 | 0
COc1cccc(N2CCN(S(=O)(=O)c3ccc4c(c3)N(C(C)=O)CCO4)CC2)c1 | 0 | 0 | 0 | 0 | 0 | 0 | - | -
COc1ccc(C(=O)C2CCCN(Cc3ccc4nonc4c3)C2)c(OC)c1 (configuration not stated) | 0 | 0 | 0 | 0 | 57 | 0 | 153 | 135
CN(CC(=O)Nc1ccc(Cl)cc1)C(=O)CNC(=O)c1ccc(Br)o1 | 0 | 0 | 0 | - | 0 | - | - | -
CCOC(=O)c1nc2cc3n(c(CC(C)C)c-2c1C)CC(C)=C3C | 0 | 0 | 0 | 0 | 27.4 | 0 | 118.5 | 88.0
Cc1ccc(-c2cc(C(=O)O)c3cc(Br)ccc3n2)s1 | 0 | 41! | 0 | 0 | 32 | 0 | 197! | 194!
O=C(NCCN1CCOCC1)c1cc2ccccc2[nH]1 | 0 | 0 | 0 | 0 | 0 | 0 | - | -
Cc1ccn2cc(CCNC(=O)CC(C)(C)C)nc2c1 | 0 | 0 | 0 | 0 | 27 | 0 | 45 | 29
O=c1c2ccccc2nc(-c2ccccc2)n1Cc1ccc(Cl)cc1 | 0 | 0 | 0 | 0 | 0 | 0 | - | -
COc1cc(Cn2c(N)c(C#N)c3nc4ccccc4nc32)cc(OC)c1 | 0 | 0 | 0 | 0 | 109 | 0 | + | 173
CCCCNc1c(-c2ccc(SC3CCCCC3)c(OC)c2)nc2ccc(C)cn12 | - | 0 | 0 | - | 50 | - | + | 193
COc1ccc2oc(C(=O)OCC(=O)NC(C)(C#N)C3CC3)c(C)c2c1 (configuration not stated) | 0 | 0 | 0 | - | 31 | - | 0 | 24
O=C(CN1CCOCC1)NNc1c2ccccc2nc2ccccc12 | 0 | 0 | 0 | 0 | 0 | 0 | - | -
O=C(C1CCN(CCc2ccccc2)CC1)N1CCOCC1 | - | 0 | 0 | - | 0 | - | - | -
CS(=O)(=O)Nc1cccc(C2=NN(C(=O)c3ccc(F)cc3)C(c3cccs3)C2)c1 (configuration not stated) | 0 | 0 | 0 | 0 | 0 | 0 | - | -
N#Cc1ccc(CNc2cnccn2)cc1 | 0 | 0 | 0 | 0 | 68.6 | 0 | 0 | 0
Cc1cc(C)n2nc(NCc3ccccc3)nc2n1 | 0 | 0 | 0 | 0 | 55 | 0 | 0 | 0
CN(C)CC(=O)Nc1ccc2c(c1)[C@H]1C[C@H](CC(=O)NCc3ccc4c(c3)OCO4)O[C@H](CO)[C@H]1O2 | - | 0 | 0 | - | 0 | - | - | -
Nc1ccc2ccccc2c1 | - | 0 | 0 | - | 28 | - | 40 | 34
